# From PubChem BioAssay (NCI)
# About 79,000 compounds went through this panel and 15% of them were active in at least one assay; those are over-represented in the sample as a whole. Values without a mark were called inactive. The source made the active and inactive calls. Cut-off read from the data, not from the text of the source: active = growth inhibition above about 70%; inactive = the rest.
# How the values were obtained:
# [1] = NCI Yeast Anticancer Drug Screen. Data for the wt1 strain (AID 149);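 note: 0% = growth of vehicle-treated wt1 cultures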; conditions: S. cerevisiae wt1 strain (SPY 50644) growth inhibition, hits give high values
# Summary of the method: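 Yeast wt1 strain exposed to compounds; growth inhibition measured relative to vehicle-treated controls.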
# [2] = NCI Yeast Anticancer Drug Screen. Data for the rad50EPP+ strain (AID 151);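 note: 0% = growth of vehicle-treated control cultures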; conditions: S. cerevisiae rad50 mutant strain, hits give high values
# Summary of the method: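 rad50EPP+ yeast treated with test compounds. Readout: growth vs vehicle control.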
# [3] = NCI Yeast Anticancer Drug Screen. Data for the rad50 strain (AID 155);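 note: 0% = growth of vehicle-only cultures of the same strain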; conditions: S. cerevisiae rad50 strain growth inhibition, hits give high values
# Summary of the method: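 Yeast carrying a defined DNA repair defect were exposed to test compounds, and growth was compared with vehicle-treated controls to give percent inhibition.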
# [4] = NCI Yeast Anticancer Drug Screen. Data for the mec2-1 strain (AID 157); conditions: S. cerevisiae mec2-1 strain, hits give high values
# Summary of the method: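 Growth inhibition is read against vehicle-treated controls after compound exposure of the mec2-1 yeast strain, which is defective in DNA damage repair or cell cycle control.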
# [5] = NCI Yeast Anticancer Drug Screen. Data for the sgs1 mgt1 strain (AID 161);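 note: 0% = growth of cultures given vehicle only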; conditions: S. cerevisiae sgs1 mgt1 strain, hits give high values
# Summary of the method: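 Compounds are added to genetically altered yeast, and growth is compared with cultures given vehicle alone to give percent inhibition.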
# [6] = NCI Yeast Anticancer Drug Screen. Data for the CLN2oe strain (AID 163);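 note: 0% = growth of vehicle-only control cultures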; conditions: S. cerevisiae CLN2oe strain, hits give high values
# Summary of the method: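 Compound-treated yeast; growth vs vehicle ctrl = % inhibition. Genetically altered strain (cell-cycle control).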
# [7] = NCI Yeast Anticancer Drug Screen. Data for the cln2 rad14 strain (AID 165);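 note: 0% = growth equal to vehicle treated cultures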; conditions: S. cerevisiae cln2 rad14 strain, hits give high values
# Summary of the method: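 Growth inhibition, relative to vehicle-treated controls, is the read-out. The test organism is a yeast strain with defined genetic alterations, cln2 rad14.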
# [8] = NCI Yeast Anticancer Drug Screen. Data for the bub3 strain (AID 167); conditions: S. cerevisiae bub3 mutant strain, hits give high values
# Summary of the method: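 Compounds were applied to a genetically altered yeast strain carrying a cell-cycle control defect. Growth inhibition was scored against vehicle-treated controls.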
# [9] = NCI Yeast Anticancer Drug Screen. Data for the wt2 strain (AID 169);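 note: 0% = growth of vehicle-treated yeast cultures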; conditions: S. cerevisiae wt2 strain growth inhibition, hits give high values
# Summary of the method: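 Compound exposure of yeast; growth compared with vehicle controls; inhibition reported.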
# [10] = NCI Yeast Anticancer Drug Screen. Data for the mlh1 strain (AID 171);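 note: 0% = growth of vehicle-treated control cultures of the same strain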; conditions: S. cerevisiae mlh1 strain growth inhibition, hits give high values
# Summary of the method: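 Compounds are applied to a genetically altered yeast strain, and its growth is compared with that of vehicle-treated cultures to give percent inhibition.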
# [11] = NCI Yeast Anticancer Drug Screen. Data for the sgs1 strain (AID 173);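 note: 0% = growth of vehicle-only control cultures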; conditions: S. cerevisiae sgs1 mutant, hits give high values
# Summary of the method: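 Compounds applied to genetically altered yeast; growth compared with vehicle-treated cultures to give % inhibition.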
# [12] = NCI Yeast Anticancer Drug Screen. Data for the mlh1 rad18 strain (AID 175); conditions: S. cerevisiae mlh1 rad18 strain growth inhibition, hits give high values
# Summary of the method: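 Cells of a genetically altered yeast strain, deficient in DNA damage repair, were treated with compound. Their growth was then compared with that of vehicle-treated cultures to give inhibition.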
# [13] = NCI Yeast Anticancer Drug Screen. Data for the rad18 strain (AID 177); conditions: S. cerevisiae rad18 mutant growth inhibition, hits give high values
# Summary of the method: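 Compounds are applied to a repair-deficient yeast strain, and growth is compared with that of vehicle-treated cultures to give percent inhibition.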
# [14] = NCI Yeast Anticancer Drug Screen. Data for the rad14 strain (AID 159);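 note: 0% = growth of vehicle-treated control cultures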; conditions: S. cerevisiae rad14 strain growth inhibition, hits give high values
# Summary of the method: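 Yeast cells carrying a defined DNA-repair defect were exposed to compounds, and growth inhibition was calculated relative to vehicle-treated control cultures.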
# [15] = at 5.0 µM (retest, dose inferred, filed as 0.5)
# [16] = at 50.0 µM (retest, dose inferred, filed as 5.0)
smiles,measurement,setting,value
CN(NC(=O)/C(=C/C=C/c1ccccc1)NC(=O)c1ccccc1)C1=C(Cl)C(=O)[N+](c2ccccc2)=CC1,growth inhibition,[1]; at 1.2 µM,0%
same,growth inhibition,[1]; at 3.7 µM,2%
same,growth inhibition,[1]; at 11.0 µM,15%
same,growth inhibition,[1]; at 33.0 µM,38%
same,growth inhibition,[1]; at 100.0 µM,40%
same,growth inhibition,[2]; at 1.2 µM,1%
same,growth inhibition,[2]; at 3.7 µM,7%
same,growth inhibition,[2]; at 11.0 µM,37%
same,growth inhibition,[2]; at 33.0 µM,69%
same,growth inhibition,[2]; at 100.0 µM,79% (active)
same,growth inhibition,[3]; at 1.2 µM,-4%
same,growth inhibition,[3]; at 3.7 µM,-1%
same,growth inhibition,[3]; [15],-3%
same,growth inhibition,[3]; at 11.0 µM,34%
same,growth inhibition,[3]; at 33.0 µM,63%
same,growth inhibition,[3]; [16],30%
same,growth inhibition,[3]; at 50.0 µM,58.1%
same,growth inhibition,[3]; at 100.0 µM,67%
same,growth inhibition,[4]; at 1.2 µM,0%
same,growth inhibition,[4]; at 3.7 µM,6%
same,growth inhibition,[4]; [15],-12%
same,growth inhibition,[4]; at 11.0 µM,16%
same,growth inhibition,[4]; at 33.0 µM,37%
same,growth inhibition,[4]; [16],2%
same,growth inhibition,[4]; at 50.0 µM,35.2%
same,growth inhibition,[4]; at 100.0 µM,49%
same,growth inhibition,[5]; [15],-6%
same,growth inhibition,[5]; [16],8%
same,growth inhibition,[5]; at 50.0 µM,79.8% (active)
same,growth inhibition,[6]; at 1.2 µM,-1%
same,growth inhibition,[6]; at 3.7 µM,5%
same,growth inhibition,[6]; at 11.0 µM,19%
same,growth inhibition,[6]; at 33.0 µM,40%
same,growth inhibition,[6]; at 100.0 µM,44%
same,growth inhibition,[7]; [15],30%
same,growth inhibition,[7]; [16],35%
same,growth inhibition,[7]; at 50.0 µM,15.8%
same,growth inhibition,[8]; at 1.2 µM,1%
same,growth inhibition,[8]; at 3.7 µM,11%
same,growth inhibition,[8]; [15],-5%
same,growth inhibition,[8]; at 11.0 µM,33%
same,growth inhibition,[8]; at 33.0 µM,53%
same,growth inhibition,[8]; [16],72% (active)
same,growth inhibition,[8]; at 50.0 µM,70.4% (active)
same,growth inhibition,[8]; at 100.0 µM,49%
same,growth inhibition,[9]; at 1.2 µM,-3%
same,growth inhibition,[9]; at 3.7 µM,0%
same,growth inhibition,[9]; at 11.0 µM,19%
same,growth inhibition,[9]; at 33.0 µM,42%
same,growth inhibition,[9]; at 100.0 µM,43%
same,growth inhibition,[10]; at 1.2 µM,2%
same,growth inhibition,[10]; at 3.7 µM,8%
same,growth inhibition,[10]; at 11.0 µM,37%
same,growth inhibition,[10]; at 33.0 µM,61%
same,growth inhibition,[10]; at 100.0 µM,63%
same,growth inhibition,[11]; at 1.2 µM,1%
same,growth inhibition,[11]; at 3.7 µM,5%
same,growth inhibition,[11]; at 11.0 µM,27%
same,growth inhibition,[11]; at 33.0 µM,70% (active)
same,growth inhibition,[11]; at 100.0 µM,69%
same,growth inhibition,[12]; [15],-2%
same,growth inhibition,[12]; [16],18%
same,growth inhibition,[12]; at 50.0 µM,84.4% (active)
same,growth inhibition,[13]; at 1.2 µM,1%
same,growth inhibition,[13]; at 3.7 µM,26%
same,growth inhibition,[13]; at 11.0 µM,77% (active)
same,growth inhibition,[13]; at 33.0 µM,90% (active)
same,growth inhibition,[13]; at 100.0 µM,87% (active)
CN(C)N1C(=O)SCC(c2ccccc2)(c2ccccc2)C1=O,growth inhibition,[1]; at 1.2 µM,-4%
same,growth inhibition,[1]; at 3.7 µM,-4%
same,growth inhibition,[1]; at 11.0 µM,-3%
same,growth inhibition,[1]; at 33.0 µM,6%
same,growth inhibition,[1]; at 100.0 µM,16%
same,growth inhibition,[2]; at 1.2 µM,-2%
same,growth inhibition,[2]; at 3.7 µM,2%
same,growth inhibition,[2]; at 11.0 µM,-32%
same,growth inhibition,[2]; at 33.0 µM,4%
same,growth inhibition,[2]; at 100.0 µM,7%
same,growth inhibition,[3]; at 1.2 µM,4%
same,growth inhibition,[3]; at 3.7 µM,7%
same,growth inhibition,[3]; [15],-10%
same,growth inhibition,[3]; at 11.0 µM,8%
same,growth inhibition,[3]; at 33.0 µM,30%
same,growth inhibition,[3]; [16],61%
same,growth inhibition,[3]; at 50.0 µM,64.8%
same,growth inhibition,[3]; at 100.0 µM,50%
same,growth inhibition,[4]; at 1.2 µM,1%
same,growth inhibition,[4]; at 3.7 µM,1%
same,growth inhibition,[4]; [15],9%
same,growth inhibition,[4]; at 11.0 µM,2%
same,growth inhibition,[4]; at 33.0 µM,9%
same,growth inhibition,[4]; [16],43%
same,growth inhibition,[4]; at 50.0 µM,10.2%
same,growth inhibition,[4]; at 100.0 µM,27%
same,growth inhibition,[14]; at 1.2 µM,1%
same,growth inhibition,[14]; at 3.7 µM,-3%
same,growth inhibition,[14]; at 11.0 µM,-4%
same,growth inhibition,[14]; at 33.0 µM,-15%
same,growth inhibition,[14]; at 100.0 µM,-19%
same,growth inhibition,[5]; [15],11%
same,growth inhibition,[5]; [16],43%
same,growth inhibition,[5]; at 50.0 µM,15.4%
same,growth inhibition,[6]; at 1.2 µM,-2%
same,growth inhibition,[6]; at 3.7 µM,7%
same,growth inhibition,[6]; at 11.0 µM,2%
same,growth inhibition,[6]; at 33.0 µM,1%
same,growth inhibition,[6]; at 100.0 µM,2%
same,growth inhibition,[7]; [15],-26%
same,growth inhibition,[7]; [16],3%
same,growth inhibition,[7]; at 50.0 µM,6.9%
same,growth inhibition,[8]; at 1.2 µM,-2%
same,growth inhibition,[8]; at 3.7 µM,-1%
same,growth inhibition,[8]; [15],12%
same,growth inhibition,[8]; at 11.0 µM,12%
same,growth inhibition,[8]; at 33.0 µM,17%
same,growth inhibition,[8]; [16],60%
same,growth inhibition,[8]; at 50.0 µM,21.6%
same,growth inhibition,[8]; at 100.0 µM,23%
same,growth inhibition,[9]; at 1.2 µM,-2%
same,growth inhibition,[9]; at 3.7 µM,-3%
same,growth inhibition,[9]; at 11.0 µM,-1%
same,growth inhibition,[9]; at 33.0 µM,4%
same,growth inhibition,[9]; at 100.0 µM,11%
same,growth inhibition,[10]; at 1.2 µM,-1%
same,growth inhibition,[10]; at 3.7 µM,1%
same,growth inhibition,[10]; at 11.0 µM,1%
same,growth inhibition,[10]; at 33.0 µM,12%
same,growth inhibition,[10]; at 100.0 µM,-10%
same,growth inhibition,[11]; at 1.2 µM,-1%
same,growth inhibition,[11]; at 3.7 µM,1%
same,growth inhibition,[11]; at 11.0 µM,4%
same,growth inhibition,[11]; at 33.0 µM,20%
same,growth inhibition,[11]; at 100.0 µM,34%
same,growth inhibition,[12]; [15],12%
same,growth inhibition,[12]; [16],29%
same,growth inhibition,[12]; at 50.0 µM,47%
same,growth inhibition,[13]; at 1.2 µM,6%
same,growth inhibition,[13]; at 3.7 µM,5%
same,growth inhibition,[13]; at 11.0 µM,26%
same,growth inhibition,[13]; at 33.0 µM,59%
same,growth inhibition,[13]; at 100.0 µM,75% (active)
